Assay outcomes: PubChem, several laboratories
PriA SSB inh: blocks PriA binding to SSB C-terminal tail | hit rate 0.6% among 430,000 | AlphaScreen SSBct-PriA binding, biotinylated peptide | AID 1272365 | inhibition, % at 33 µM; in the data active = inhibition mostly above about 37%, no sharp cut-off; inactive = mostly below about 20%;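 also: plate controls were negative control peptide for no effect and reference peptide for full effect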
Sa ugtP lethal: compounds lethal to S. aureus RN4220 ugtP deletion mutant; growth inhibition, % (concentration not given with the values); hit rate 0.54% among 330,000; AID 1259309; OD600 growth, 16 h; in the data active = growth inhibition above about 68%;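 also: plate controls were untreated wells for no effect and antibiotic for full effect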
CCHF vOTU inh: blocks the CCHF virus ovarian tumor domain protease. inhibition, % at 11.5 µM. AID 651958. hit rate 0.55% among 370,000. CCHFV vOTU protease, Pep-AMC fluorescence; in the data active = inhibition above about 30%; also: 0% = vehicle wells with enzyme and 100% = no enzyme wells
Mtb hypoxia inh: Mtb hypoxia fluorescent reporter inhibition | hit rate 0.1% among 300,000 | fluorescence inhibition, % (no concentration beside the values) | M. tuberculosis hypoxia-regulated fluorescent reporter, fluorescence | AID 1159583; in the data active = fluorescence inhibition mostly above about 23%, no sharp cut-off; inactive = mostly below about 17%
Sa RN4220 lethal: kills Staphylococcus aureus RN4220. S. aureus RN4220 growth, OD600, 16 h. inhibition, % (concentration not given with the values). hit rate 0.33% among 330,000; in the data active = inhibition above about 85%;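 also: plate controls were untreated cells for no effect and reference antibiotic for full effect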
Active calls of the source: *; · = no result given; ! = repeats disagree. A selection: hits, their analogues and other compounds. The true share with any hit is near 1.4%.

SMILES	PriA SSB inh	Sa ugtP lethal	CCHF vOTU inh	Mtb hypoxia inh	Sa RN4220 lethal
O=C(C[n+]1cc(-c2ccc(Cl)c(Cl)c2)n2c1CCC2)N1c2ccccc2Sc2ccccc21	8	101*	-1	5	100*
O=C(Nc1nnc(C2=COCCO2)o1)c1cccc(C(F)(F)F)c1	-1	82	-5	2	95*
O=C(CSCc1ccc(Cl)cc1)Nc1ccccc1O	-21	-5	-7	65*	2
COC(=O)[C@]1(Cc2ccccc2)N[C@H](CN(C)C(=O)Nc2ccc(F)cc2)[C@@H]2C(=O)N(Cc3ccccc3)C(=O)[C@@H]21	0	-4	23	-4	-2
CCCCCCCCCCCCCCCC(=O)OC(CC(=O)O)C[N+](C)(C)C (centres undefined)	-22	99*	-4	1	42
CON=Cc1ccc(Sc2ccccc2)c([N+](=O)[O-])c1	55*	23	·	-1	10
O=C(CNC(=O)c1ccco1)OCC(=O)c1cccc2ccccc12	4	19	-5	7	19
O=C(Cn1ncccc1=O)N1CCN(c2ccc(-c3ccccn3)nn2)CC1	130*	·	·	·	·
Cc1onc(-c2c(Cl)cccc2Cl)c1COC(=O)c1ccc(Cl)cc1	-12	89*	-5	11	5
O=C(COc1ccc(Cl)cc1)NCCCn1nc(-c2ccco2)ccc1=O	-7	·	·	·	·
CN(C)CCOc1ccc(-c2c(-c3ccsc3)sc3ccccc23)cc1	17	·	5	·	·
CN(C)CCCN(C(=O)c1ccc(S(=O)(=O)N2CCc3ccccc32)cc1)c1nc2ccc(F)cc2s1	46*!	-15	3	7	-2
N#Cc1c(N=Cc2ccc(O)cc2O)sc2c1C1CCN2CC1	10	2	·	3	3
COc1ccc(/C=C/C(=O)c2c(O)n(CCC3=CCCCC3)c(=O)[nH]c2=O)cc1	8	92*	-15	1	89*
O=C(CSc1ncc(-c2ccccc2)[nH]1)N1CCCc2ccccc21	39*	·	·	·	·
CCc1cccc2sc(N(CCCn3ccnc3)C(=O)c3ccco3)nc12	110*	·	·	·	·
CC(=O)c1c(C)[nH]c(C(=O)Nc2nc(-c3ccc(-c4ccccc4)cc3)cs2)c1C	1	-4	1	7	17
CSc1nc(-c2ccc(C)cc2)nc(C(Cl)Cl)n1	-6	2	·	78*	1
COc1ccc(C(=O)NCc2ccc3c(c2)cc(C)n3C)cc1	-5	0	6	-4	4
Cc1cc(C)n(-c2nc3ccccc3c(=O)n2OC2CCCCC2)n1	-11	5	24	·	3
COc1ccc(C)cc1Nc1n[n+](-c2ccccc2)c(-c2c(Cl)cccc2Cl)s1	39*	·	7	·	·
CC(=O)c1sc(NC(=O)c2c[nH]c3c(C(F)(F)F)cccc3c2=O)nc1C	-9	·	·	·	·
S=C1Nc2ccccc2CS1	·	·	-3	·	·
O=[N+]([O-])c1cccc(C=Nn2cnnc2)c1	·	7	·	-2	3
C/C(=C\c1ccccc1)[N+](=O)[O-]	4	·	·	·	·
SMILES	PriA SSB inh	Sa ugtP lethal	CCHF vOTU inh	Mtb hypoxia inh	Sa RN4220 lethal
Clc1ccc2c(c1)Nc1ccccc1CC2	-25	89*	3	10	6
COCc1nnc(NS(=O)(=O)c2ccc([N+](=O)[O-])cc2)s1	-7	-5	2	65*	6
Cc1ccc(C)c(C=NNc2nc3ccccc3c(=O)n2O)c1	·	-1	·	-4	11
CCC(C)n1c(=O)c2sccc2n2c(CCCC(=O)N3CCC(C(N)=O)CC3)nnc12 (centres undefined)	43*	-7	4	-12	0
C#CCn1c(=NC(=O)CSCC(=O)NC2CCCCC2)sc2ccccc21	43*	·	·	·	·
O=C(Nc1ccccc1)Nc1cc(OCC(F)(F)F)cc(OCC(F)(F)F)c1	-28	94*	26	-8	90*
COC(=O)C1CC(C(=O)O)C(C)C1(C)C (centres undefined)	·	-1	·	14	7
CC[n+]1ccccc1/C=C1\Sc2ccc(C)cc2N1C	9	100*	12	-5	27
Nc1ncc(S(=O)(=O)c2ccc([N+](=O)[O-])cc2)s1	-4	96*	-8	-1	98*
O=C(c1cccs1)N1CCC(c2nc3ccccc3[nH]2)CC1	2	·	·	·	·
Cc1[nH][nH]c(=O)c1C(c1ccc(-c2ccc(Cl)c(C(=O)O)c2)o1)c1c(C)[nH][nH]c1=O	-16	5	24	10	4
O=C(COc1ccc(-n2cccn2)nn1)NCc1ccccc1Cl	-13	·	·	·	·
CC1=CC(=O)C(C(C)C)=C/C1=C(\c1cc(C(C)C)c(O)cc1C)c1ccccc1S(=O)(=O)O	59*	·	·	·	·
O=S(=O)(Nc1cnn(C2CCOCC2)c1)c1ccc(Cl)s1	3	·	·	·	·
O=C(Nc1ccc(Cl)c(Cl)c1)c1cccc(S(=O)(=O)NCc2cccnc2)c1	-13	90	11	2	100*
Cc1ccc2c(c1)OCC(SCC(=O)Nc1cc(C(F)(F)F)ccc1Cl)=N2	-13	·	·	·	·
